# Source: PubChem BioAssay AID743421 (Vanderbilt Specialized Chemistry Center, 2014)
# Biological target: Metabotropic glutamate receptor 6 (Homo sapiens) (UniProt O15303)
# Experiment: mGlu6 agonist response modulation at 10 µM, profiling panel, selectivity assay for mGlu8/mGlu7 PAM project, cell-based, GIRK thallium flux, agonist curve fold shift (AID 743421)
# Conditions: mGlu6/GIRK cells, thallium flux (Fluo Zn), agonist CRC fold shift, stronger effect = higher value
# Chain of Metabotropic glutamate receptor 6 (Homo sapiens) (O15303 whole entry, looked up): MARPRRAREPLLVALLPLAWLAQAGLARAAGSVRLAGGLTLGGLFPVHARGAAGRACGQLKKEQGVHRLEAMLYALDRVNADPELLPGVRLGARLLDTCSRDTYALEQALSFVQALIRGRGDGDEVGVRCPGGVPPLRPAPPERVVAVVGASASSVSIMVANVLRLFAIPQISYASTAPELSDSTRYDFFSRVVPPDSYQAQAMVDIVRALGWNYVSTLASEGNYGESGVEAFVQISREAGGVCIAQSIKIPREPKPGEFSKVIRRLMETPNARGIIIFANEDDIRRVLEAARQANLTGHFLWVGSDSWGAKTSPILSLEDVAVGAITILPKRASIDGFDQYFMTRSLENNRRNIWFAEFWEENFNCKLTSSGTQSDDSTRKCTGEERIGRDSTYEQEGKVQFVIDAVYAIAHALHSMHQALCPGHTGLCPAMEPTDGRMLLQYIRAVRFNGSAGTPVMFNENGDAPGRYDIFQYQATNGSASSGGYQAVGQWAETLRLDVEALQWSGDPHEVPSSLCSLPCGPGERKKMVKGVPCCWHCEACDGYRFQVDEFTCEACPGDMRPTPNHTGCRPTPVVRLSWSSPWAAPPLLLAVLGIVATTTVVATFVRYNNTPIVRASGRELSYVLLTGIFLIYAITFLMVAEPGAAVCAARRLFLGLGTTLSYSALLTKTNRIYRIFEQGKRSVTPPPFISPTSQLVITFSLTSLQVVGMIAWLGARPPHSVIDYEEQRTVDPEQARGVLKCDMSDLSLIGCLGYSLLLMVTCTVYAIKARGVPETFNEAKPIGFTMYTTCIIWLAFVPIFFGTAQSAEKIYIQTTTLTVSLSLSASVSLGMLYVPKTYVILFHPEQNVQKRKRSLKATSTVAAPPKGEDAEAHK
structure (smiles),measurement,value
COC(=O)c1ccc(-n2c(C)cc(C(=O)CSc3ccc(NC(C)=O)cc3)c2C)cc1,fold shift,2.59
